Screening data (PubChem BioAssay)
CHT allo act: CHT positive allosteric modulators, primary screen, cell-based, membrane potential dye, choline EC20. B-score at 10 µM. CHT-expressing cells; hits give high values; LV-AA mutant CHT in HEK293 cells. AID 488977, 2010. 310,000 tested, 0.49% active. High affinity choline transporter 1 (Homo sapiens), Q9GZV3;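 active = initial fluorescence not abnormally high and integrated response B-score, plate-corrected, over 3 SD above library mean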
Target sequence (Q9GZV3 whole entry, looked up): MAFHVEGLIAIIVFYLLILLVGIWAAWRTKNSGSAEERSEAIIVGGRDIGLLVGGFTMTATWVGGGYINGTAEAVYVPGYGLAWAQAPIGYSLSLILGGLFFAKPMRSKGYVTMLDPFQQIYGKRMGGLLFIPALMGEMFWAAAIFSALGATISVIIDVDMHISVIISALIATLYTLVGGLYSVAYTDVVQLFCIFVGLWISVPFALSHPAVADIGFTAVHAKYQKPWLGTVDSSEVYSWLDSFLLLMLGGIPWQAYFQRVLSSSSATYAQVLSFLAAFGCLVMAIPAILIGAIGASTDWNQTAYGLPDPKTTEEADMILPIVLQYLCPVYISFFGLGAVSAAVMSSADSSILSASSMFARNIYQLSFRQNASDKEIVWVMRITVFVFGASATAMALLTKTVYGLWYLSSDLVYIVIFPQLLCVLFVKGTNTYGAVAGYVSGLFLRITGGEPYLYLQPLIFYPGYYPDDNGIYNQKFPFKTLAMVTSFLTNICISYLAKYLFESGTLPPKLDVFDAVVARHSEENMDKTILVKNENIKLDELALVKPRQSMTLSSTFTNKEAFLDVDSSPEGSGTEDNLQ
CHT inh: inhibitors of human choline transporter CHT. B-score at 10 µM. High affinity choline transporter 1 (Homo sapiens), Q9GZV3. AID 488975, 2010. CHT-expressing cells, membrane potential dye, choline response; hits give low values. 310,000 tested, 0.86% active;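 active = B-score over 3 SD under the library average, and starting fluorescence ratio not unusually high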;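 also: choline stimulus applied at its EC90 after an EC20 pre-addition; B-score computed on integrated fluorescence ratio after choline addition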
TMEM16A act: TMEM16A chloride channel activators or potentiators, primary screen, cell-based, HTS | AID 623877, 2012 | 340,000 tested, 0.3% active | Anoctamin-1 (Mus musculus), Q8BHY3 | HEK293 TMEM16A/YFP-H148Q/I152L, iodide quench fluorescence; hits give low values | B-score at 10 µM;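 active = fluorescence-ratio B-score plate-corrected deviation score at least 3 library SD below zero, with starting fluorescence score within 5 deviations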;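 also: channel opened by trigger with iodide after compound preincubation; score built on the fluorescence ratio of max minus min over baseline; more negative score means more quench and so TMEM16A activation or potentiation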
ANO1 block: TMEM16A chloride channel inhibitors, primary screen, cell-based, HTS | normalized B-score (activity score, 25-100; higher = stronger inhibition) at 10 µM | 310,000 tested, 1.2% active | HEK293 TMEM16A/YFP iodide influx fluorescence, ionomycin | AID 588511, 2011 | Anoctamin-1 (Mus musculus), Q8BHY3;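 active = ratio plate-corrected score three or more library SD toward inhibition, starting fluorescence score within five deviations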;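 also: score derived from kinetic fluorescence span divided by baseline fluorescence per well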
TMEM16A reconf: TMEM16A chloride channel inhibitors, confirmation, cell-based, re-confirmation; shares compounds with ANO1 block; HEK293 TMEM16A/YFP-H148Q, iodide quench fluorescence; ionomycin added to raise cell calcium; inhibition, % at 10 µM; 2,300 tested, 39% active;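 active = mean duplicate percent inhibition, scaled so buffer wells are 0 and the reference blocker 100, over three buffer SD above buffer mean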
HEK293 Ca mobil: calcium mobilization in TMEM16A/YFP HEK293 cells, confirmation, counter-screen for TMEM16A inhibitor project; shares compounds with ANO1 block; Fluo4 calcium mobilization; 2,300 tested, 2% active; calcium response (% of ionomycin), % at 10 µM;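 active = duplicate-averaged calcium signal over 20% of the ionomycin maximum, relative to buffer baseline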;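 also: each well's signal is peak minus trough fluorescence divided by its pre-addition baseline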
YFP-HEK293 quench: iodide YFP quench changes in parental YFP-HEK293, counter-screen for TMEM16A inhibitor project, cell-based | shares compounds with ANO1 block | ionomycin | YFP ratio F(max-min)/F0 at 10 µM | 2,300 tested, under 10 active | AID 652233, 2013;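 active = yellow fluorescent protein signal ratio exceeding the buffer control mean by over 5 SD of those controls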;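 also: ratio is mean of duplicate wells from kinetic YFP trace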
ClC-1 inh: ClC-1 chloride channel inhibition, selectivity assay for TMEM16A inhibitor project, cell-based, voltage-dependent ClC-1 | ratio percent, % at 10 µM | 2,300 tested, under 10 active | shares compounds with ANO1 block | CHO ClC-1-YFP, iodide influx fluorescence quench; iodide control reads 0, buffer control 100;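 active = duplicate-mean ratio percent above the mean of iodide-only control wells, which defines zero, plus 5 of their SD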;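 also: higher percent means stronger block of ClC-1 iodide influx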
Hits are given with their value; i = inactive; nt = no result shown. An excerpt weighted towards active compounds, which were near 2.4% of everything screened.

SMILES | CHT allo act | CHT inh | TMEM16A act | ANO1 block | TMEM16A reconf | HEK293 Ca mobil | YFP-HEK293 quench | ClC-1 inh
CCCCNC(=S)Nc1ccc(SC(F)F)cc1 | i | i | i | 100 | 54% | i | i | i
COC(=O)c1c(NC(=O)CN(C)CC(=O)Nc2ccc(C)cc2)sc2c1CCC(C)C2 (stereo unspecified) | nt | nt | i | nt | nt | nt | nt | nt
CC(Oc1nc2c(c(=O)n(C)c(=O)n2C)n1C)C1CCCCC1 (stereo unspecified) | nt | nt | i | nt | nt | nt | nt | nt
COC(=O)c1sc(NC(=O)c2cc(-c3ccccc3)nc3ccccc23)c(C#N)c1C | i | i | i | 100 | 42% | i | i | i
O=C1NC[C@@H](Cc2cccc3ccccc23)N(CCCCC2CCCCC2)C1=O | i | i | i | i | nt | nt | nt | nt
COc1ccccc1N1CCN(C(=O)CSc2nnc3n2C(C)(C)Cc2ccccc2-3)CC1 | i | i | i | 25 | i | i | i | i
COc1ccc(C(=O)NC2CCCc3ccccc32)cc1Br (stereo unspecified) | i | i | i | i | nt | nt | nt | nt
CN1c2ccc(Cl)cc2C(=O)NC1C1CC=CCC1 (stereo unspecified) | i | i | i | i | nt | nt | nt | nt
CN1/C(=C\C(=O)Nc2ccc(Cl)cc2)C(C)(C)c2ccccc21 | i | i | i | 25 | i | i | i | i
Cc1cc(NC(=O)C2C3C(=O)N(CCC(C)C)C(C(=O)NCc4ccccc4)C34C=CC2(C)O4)no1 (stereo unspecified) | i | i | i | i | nt | nt | nt | nt
CC(=O)NN1C(=O)c2ccc(Oc3ccc([N+](=O)[O-])cc3)cc2C1=O | i | i | i | i | nt | nt | nt | nt
N#CC(C#N)=C1c2cc(S(N)(=O)=O)ccc2-c2ccc(S(N)(=O)=O)cc21 | nt | nt | i | nt | nt | nt | nt | nt
CCOc1cc(/C=C2/C(=O)N(c3ccccc3)N=C2C)ccc1OC(=O)c1cccs1 | i | i | i | 25 | i | i | i | i
O=C(Nc1ccccc1C(=O)Nc1ccncc1)c1ccccc1 | i | i | i | i | nt | nt | nt | nt
CCOC(=O)c1sc(NC(=O)c2cc(-c3ccc(C)cc3)nc3ccccc23)c(C#N)c1C | i | i | i | i | nt | nt | nt | nt
CN1CCN(c2ccc([N+](=O)[O-])cc2C(=O)N2CCCCC2)CC1 | i | i | i | i | nt | nt | nt | nt
CCOc1ccc(S(=O)(=O)Nc2nc3ccccc3nc2Cl)cc1 | i | i | i | i | nt | nt | nt | nt
O=C(Cc1coc2ccc3ccccc3c12)NCc1ccccc1 | i | i | i | 100 | i | i | i | i
CCC(=O)N(CCC(c1ccco1)c1ccccc1OC)Cc1cccs1 (stereo unspecified) | i | i | i | 100 | i | i | i | i
Cc1csc2c(N3CCN(C(=O)Nc4ccc(Cl)c(Cl)c4)CC3)ncnc12 | i | i | i | 25 | 29.0% | i | i | i
Cc1nc(C)c(-c2csc(Nc3ccccn3)n2)s1 | i | i | i | 25 | 28.5% | i | i | i
C=C(C)C1CC=C(C)/C(=N/NC(=O)CNc2ccc(OCC)cc2)C1 (stereo unspecified) | i | i | i | 25 | i | i | i | i
Clc1ccc(OCCSCc2nc3ccccc3[nH]2)cc1 | i | i | i | 100 | 20% | i | i | i
Cc1cc(C(=O)NCCN2C(=O)S/C(=C\c3cccs3)C2=O)ccc1[N+](=O)[O-] | i | i | i | i | nt | nt | nt | nt
COc1ccc(S(=O)(=O)Nc2cccc(NC(C)=O)c2)cc1 | i | i | i | 25 | i | i | i | i
SMILES | CHT allo act | CHT inh | TMEM16A act | ANO1 block | TMEM16A reconf | HEK293 Ca mobil | YFP-HEK293 quench | ClC-1 inh
Cc1ccc(S(=O)(=O)NC2CCCCC2)c(C)c1NS(C)(=O)=O | i | i | i | i | nt | nt | nt | nt
Cc1ccc(Sc2ncccc2COC(=O)Nc2ccccc2)cc1 | i | i | i | 100 | i | i | i | i
O=C1CCN(S(=O)(=O)c2ccccc2)CCN1CCOCc1ccc(F)cc1 | i | i | i | i | nt | nt | nt | nt
N#CC1(Cc2ccccc2Cl)c2ccccc2C=CN1C(=O)c1ccccc1 (stereo unspecified) | i | i | i | 25 | i | i | i | i
Cc1ccc(C2N(c3ccc(Cl)c(Cl)c3)C(=O)C3CCCN32)o1 (stereo unspecified) | i | i | i | i | nt | nt | nt | nt
CCOC(=O)c1c(CN2CCCCC2)n(C)c2cc(Br)c(OC)cc12 | i | i | i | i | nt | nt | nt | nt
Cc1cccc(N2CCN(C(=O)NC(C)c3ccc(F)c(F)c3)CC2)c1C (stereo unspecified) | i | i | i | i | nt | nt | nt | nt
Cc1ccc(NC(=O)CNc2cccc(S(=O)(=O)N3CCCC3)c2)cc1F | i | i | i | 25 | 22.5% | i | i | i
COC(=O)c1ccccc1NC(=O)CNc1cc(OC)c(OC)cc1C | i | i | i | 25 | i | i | i | i
O=[N+]([O-])c1ccc(SCc2c(F)cccc2Cl)nc1 | i | i | i | 25 | 16.0% | i | i | i
Cc1nc2ccc(F)cc2cc1C(=O)NC(C)C | i | i | i | 100 | i | i | i | i
Cc1cc(C)cc(OCC(=O)OC(C)C(=O)Nc2c(C)n(C)n(-c3ccccc3)c2=O)c1 (stereo unspecified) | i | i | i | i | nt | nt | nt | nt
CCOc1cccc(C(=O)Nc2ccc3oc(-c4cccnc4)nc3c2)c1 | i | i | i | i | nt | nt | nt | nt
CCC(=O)N1c2ccc(S(=O)(=O)N3CCN(c4ccc([N+](=O)[O-])cc4)CC3)cc2CC1C (stereo unspecified) | i | i | i | 25 | i | i | i | i
CNC(=O)c1sc(N2N=C3/C(=C/c4ccccc4)CCCC3C2c2ccccc2)nc1C (stereo unspecified) | i | i | i | 100 | 46% | 58% | i | i
CCOC(=O)c1c(NS(=O)(=O)c2ccc(Br)cc2)sc2c1CCC2 | i | i | i | 100 | 70% | i | i | i
Cc1cc(C)nc(N2N=C(C(C)(C)C)CC2=O)n1 | i | i | i | i | i | i | i | i
CC(=O)c1cccc(S(=O)(=O)Nc2ccc3nc(C)sc3c2)c1 | i | i | i | 100 | i | i | i | i
O=C(CCSc1ccc(F)cc1)NNC(=O)c1ccc([N+](=O)[O-])cc1 | nt | nt | i | nt | nt | nt | nt | nt
CC(C)(C)OC(=O)CN1C(=O)C(Sc2n[nH]c(-c3ccccc3)n2)CCc2ccccc21 (stereo unspecified) | i | i | i | i | nt | nt | nt | nt
COc1ccc([C@@H]2CC=C(C(=O)O)[C@H](c3ccccc3)N2S(=O)(=O)c2ccccc2C)cc1 | i | i | i | i | nt | nt | nt | nt
O=S(=O)(Nc1ccc2c(c1)OCCO2)c1ccc(F)c(F)c1 | i | i | i | i | nt | nt | nt | nt
